This note sets out measurements from the OligoGym collection.
Further: reference of the scale not given here.

One assay deals with CBWD1. In words: pooled miR-30 sensor sort-seq; sequence = guide strand. The note with it: shRNA.
Consider TTCTTCTGGAACCAGGTCTGTT, for which the sensor-assay potency score (higher = more potent) was -0.933.

In turn, AAGCAACTTGTCTAGTAGCTTC gave a sensor-assay potency score (higher = more potent) of -0.327. On the same count and under the same terms, the figure for TACATCTTCTTCTGGAACCAGG is -0.734.

Another assay has as its target CBWD2. The description is as above. As to conditions: shRNA.
As to TTATGGATCTAATTGTCGCTCT, the sensor-assay potency score (higher = more potent) worked out at 0.237. TATTTTGAATCCACTATAGTTA registered a sensor-assay potency score (higher = more potent) of -0.411. For TTTATGGATCTAATTGTCGCTC, the sensor-assay potency score (higher = more potent) is -0.0827.

Another assay concerns the target CBWD3. The assay is described as above. The note with it: shRNA.
Sequence TTTATGGATCTAATTGTCGTTC showed a sensor-assay potency score (higher = more potent) of -0.438. As for TTATTATCCAATCCTTTTGATA, the sensor-assay potency score (higher = more potent) was -1.04. On to TTACATCTTCTTCTGGAACCAG, for which the sensor-assay potency score (higher = more potent) turned out to be 0.201. With TTATCCAATCCTTTTGATAAGA, the sensor-assay potency score (higher = more potent) is -1.37. In the case of TCTTCTGGAACCAAGTCTGTTT, the sensor-assay potency score (higher = more potent) was -0.303. The sequence TACATCTTCTTCTGGAACCAAG came in with a sensor-assay potency score (higher = more potent) of -0.337. Same read-out and setting: next, TATTATCCAATCCTTTTGATAA: -1.72; TTTATTATCCAATCCTTTTGAT: -0.0523; TTGTCGTTCTTAATTTCTTTAC: -1.76.

The next assay concerns the target CBX5. Described as above. The note with it: shRNA.
TTTAGATTTGATGTCATCGGCA registered a sensor-assay potency score (higher = more potent) of -0.103. Sequence TTAGATTTGATGTCATCGGCAC showed a sensor-assay potency score (higher = more potent) of 0.364. The sequence TCACATTAGCTTCTTTTGCAAG returned a sensor-assay potency score (higher = more potent) of -1.01. The same measure, in the same setting: next, TAGATATTCCACTTGTCCCTTA: 0.296. Sequence TAAAATGCTATCACAATTTGTG displayed a sensor-assay potency score (higher = more potent) of -0.0381. The same measure, in the same setting: the figure for TATACTTTTTCATAAATTCAGA is -1.38; for TTTTAGATTTGATGTCATCGGC it is -0.344.

Sequence TTAGGAACATTAAATCACCACA came in with a sensor-assay potency score (higher = more potent) of -0.835.

On to TTACTTTCTGACTTCTCCCTGG, for which the sensor-assay potency score (higher = more potent) was 0.106. In the case of TTTGATGTCATCGGCACTGTTT, the sensor-assay potency score (higher = more potent) is -0.553. With TAAATTCAGAAATTAGCTCAGG, the sensor-assay potency score (higher = more potent) is -0.159. In the case of TTAAATCACCACAGGAATCTGT, the sensor-assay potency score (higher = more potent) was -0.0279.

The target in the next assay is CBX7. Described as above. As to conditions: shRNA.
As to TCCACTTCACCAGATACTCGAC, the sensor-assay potency score (higher = more potent) is -1.35. In turn, ATACTCGACTTTACCCTTCCGC had a sensor-assay potency score (higher = more potent) of -0.334. As to TCGATGGCTGTGGCTCTCCAGG, the sensor-assay potency score (higher = more potent) was -1.84. For TGTACTTTGGGGGCCATCCTTT, the sensor-assay potency score (higher = more potent) was -1.24. ATACATCACACAACTTAGCAGA had a sensor-assay potency score (higher = more potent) of -0.583. Still for that read-out and setting: the figure for TCGTAGGCCATGACGAGGCGGG is -0.996; for TTTAACTCCCAGAACCAGCTGC it is 0.312. Same read-out and setting: next, TTCCGCACGCGCTTCTTCCGGA: -0.445; TTCTTTGAAAGTGACCAGGAAG: -1.2; TAGTTCTTTGAAAGTGACCAGG: -0.792. TAGAGGAGAATGATAATGGTGG displayed a sensor-assay potency score (higher = more potent) of 0.263.

Regarding TACTCGACTTTACCCTTCCGCA, the sensor-assay potency score (higher = more potent) was -1.36.
